How the values were obtained:
Settings in all cases: concentration: 1 μM, replicates: in singlicate; n = 1
HIPK3 = tested on: HIPK3
HIPK4 = tested on: HIPK4
HPK1 = tested on: HPK1
HUNK = tested on: HUNK
ICK = tested on: ICK
IGF1R = tested on: IGF1R
IKK-alpha = tested on: T1, IKK-alpha
T1 construct: gene CHUK

IKK-beta = tested on: T2, IKK-beta
T2 construct: gene IKBKB

IKK-epsilon = tested on: T3, IKK-epsilon
T3 construct: gene IKBKE

INSRR = tested on: INSRR
INSR = tested on: INSR
IRAK1 = tested on: IRAK1
IRAK3 = tested on: IRAK3
IRAK4 = tested on: IRAK4
ITK = tested on: ITK
[1] = tested on: JAK1(JH1domain-catalytic)
[2] = tested on: JAK1(JH2domain-pseudokinase)
[3] = tested on: JAK2(JH1domain-catalytic)
[4] = tested on: JAK3(JH1domain-catalytic)
JNK1 = tested on: T4, JNK1
T4 construct: gene MAPK8
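Also: KINOMEscan kinase panel screen.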

SMILES	%Inh (HIPK3) [%]	%Inh (HIPK4) [%]	%Inh (HPK1) [%]	%Inh (HUNK) [%]	%Inh (ICK) [%]	%Inh (IGF1R) [%]	%Inh (IKK-alpha) [%]	%Inh (IKK-beta) [%]	%Inh (IKK-epsilon) [%]	%Inh (INSRR) [%]	%Inh (INSR) [%]	%Inh (IRAK1) [%]	%Inh (IRAK3) [%]	%Inh (IRAK4) [%]	%Inh (ITK) [%]	%Inh [1] [%]	%Inh [2] [%]	%Inh [3] [%]	%Inh [4] [%]	%Inh (JNK1) [%]
Nc1n[nH]c2nnc(-c3ccccc3)c(-c3ccccc3)c12 [GW554060]	68	0	27	5	0	0	28	0	0	0	3	12	9	19	12	21	0	10	0	19
O=C(Nc1n[nH]c2nc(-c3ccccc3)c(Cl)cc12)C1CC1 [SB-734909]	33	0	11	20	29	0	43	56	0	8	31	26	23	24	0	14	22	13	0	56
Cl.NS(=O)(=O)c1cccc(Nc2cc(-c3ccc(F)cc3)n[nH]2)c1 [GW824645]	18	18	0	58	12	0	1	9	8	0	5	0	0	0	0	0	23	48	0	8
CCn1c(-c2ccoc2)nc2cnccc21 [SB-733887]	20	0	35	0	14	0	30	29	60	0	96.3	59	0	50	9	9	65	16	0	9
Cc1nnc(-c2ccc3ncn(-c4ccc(S(C)=O)cc4)c3c2)o1 (stereo not drawn)	13	6	0	0	0	0	25	7	0	0	0	0	0	0	15	33	28	0	0	6
Cn1c(=O)c(F)c(Nc2ccc(I)cc2F)c2c(=O)n(OC[C@H](O)CO)cnc21	0	81	0	0	0	0	0	0	0	0	5	0	0	0	3	2	14	9	1	18
COC(=O)c1c(-c2ccccc2)c2cc(Br)ccc2c(=O)n1Cc1ccc(NC(=O)CCC(=O)O)cc1	0	0	0	0	14	0	0	0	0	13	8	8	25	16	12	5	0	0	0	99
O=C(NCc1cccs1)c1cc(C(=O)c2c(Cl)cccc2Cl)c[nH]1 [GW823670]	0	0	37	31	0	1	0	0	3	0	0	0	26	0	1	1	5	0	0	0
CCC(=O)c1c(-c2ccccc2)c2cc(Cl)ccc2c(=O)n1Cc1cc(S(C)(=O)=O)n(CC(F)F)n1	0	0	0	3	0	10	0	0	0	0	0	26	0	27	0	2	0	0	0	99.1
CCC(=O)c1c(-c2ccccc2)c2cc(Cl)ccc2c(=O)n1Cc1cc(S(C)(=O)=O)n(CC(N)=O)n1	0	0	0	0	0	0	0	0	0	0	0	0	0	0	0	0	51	0	0	99
Nc1ncnc2c1ncn2-c1cccc2ccccc12 [SKF-97184]	0	7	2	45	0	0	16	3	0	0	0	27	0	0	0	1	33	54	19	15
Cl.c1ccc(Cn2cnc3cc(Nc4ncnc5ccccc45)ccc32)cc1 [GW272142]	8	0	36	5	0	34	0	12	17	36	0	26	0	15	7	4	0	0	0	13
CC(C)(C)c1ccc(C(=O)Nc2cn3cc(-c4ccccc4)ccc3n2)cc1	20	0	0	9	0	0	5	6	0	0	0	17	12	13	12	12	42	0	0	13
Cc1ccccc1COc1cc(-n2cnc3cc(Cl)ccc32)sc1C(N)=O [GW813349]	12	21	62	18	0	9	0	0	62	23	3	22	3	17	13	0	20	17	0	24
COc1cc2ncn(-c3cc(OCc4ccncc4)c(C(N)=O)s3)c2cc1OC [GSK336313]	21	0	21	0	4	0	0	0	26	99.3	1	8	0	0	4	6	0	0	0	0
Cc1c(Cn2c(C)nn3c(=O)cc(N4CCO[C@H](C)C4)nc23)cccc1C(F)(F)F [GSK2373690]	30	0	24	4	1	41	0	3	0	14	0	23	14	24	26	21	0	14	0	18
CCS(=O)c1ccc(-c2coc3ccc(-c4nnc(C)o4)cc23)cc1 (stereo not drawn)	21	0	11	0	10	0	10	6	0	0	1	6	0	9	0	1	20	23	0	22
COc1ccc(-c2cc3c(C)nc(N)nc3n([C@H]3CC[C@H](O)CC3)c2=O)cn1	0	0	0	0	0	0	0	0	0	0	0	0	0	0	0	0	0	0	0	0
COc1cccc(C2=C(Nc3cccc(C(=O)O)c3)C(=O)NC2=O)c1 [SB-390770]	1	7	5	20	0	8	0	6	0	19	0	0	7	0	1	1	2	33	94.7	22
COc1cc2ncn(-c3cc(OCCCc4ccccc4)c(C(N)=O)s3)c2cc1OC [GSK205189]	0	60	28	0	0	13	0	0	14	3	13	0	7	0	5	0	0	1	0	15
O=c1cc(N2CCOCC2)nc2n(Cc3ccc(F)c(Cl)c3)ccn12 [GSK2297099]	23	0	25	0	16	0	3	17	0	0	23	10	0	16	1	19	0	100	0	21

Source: publication PMC5540273 (PLoS ONE, 2017)
